According to the supplement of paper PMC3342239:
Where a name gives a salt, the structure may show the parent alone.

These compounds were tested on Saccharomyces cerevisiae (assay: fraction of cells in G1 phase (DNA content, flow cytometry); higher = more cells with unreplicated DNA (G1 delay)). Settings: temperature: 30 C; YPD; JTY2953 pdr5 snq2 (sensitized); drug added to: cultures diluted from stationary phase; 6-7 h.
In short: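 For the G1 fraction, the Dean-Jett-Fox G1 peak area was divided by the sum of the G1 and G2/M areas. S. cerevisiae in YPD at 30°C received library drugs and was fixed 6–7 h later for sensitized JTY2953 (diluted 1∶200 from overnight, final 20 µg/ml), 6 h later for dividing JTY2953, or 4.33 h later for BY4741. Fixed cells were stained with SYTOX Green and 10,000 events recorded by flow cytometry.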

Row | SMILES | fraction of cells in G1 phase
1 | Cc1cnc(C(=O)NCCc2ccc(S(=O)(=O)NC(=O)NC3CCCCC3)cc2)cn1 [Glipizide] (44.8889 µM) | 0.577
2 | COc1ccccc1OCCNCC(O)COc1cccc2[nH]c3ccccc3c12 (stereo not drawn) [Carvedilol] (49.2022 µM) | 0.525
3 | CC(C)C[C@H](NC(=O)[C@H](Cc1ccccc1)NC(=O)c1cnccn1)B(O)O [Bortezomib] (52.0499 µM) | 0.4
4 | CCCCN1CCCCC1C(=O)Nc1c(C)cccc1C (stereo not drawn) [Bupivacaine HCl] (69.3393 µM) | 0.447
5 | CN(C)CCCN1c2ccccc2CCc2ccccc21 [Imipramine HCl] (71.3225 µM) | 0.524
6 | NCCC(O)(P(=O)(O)O)P(=O)(O)O [Pamidronic acid] (85.0806 µM) | 0.476
7 | COc1ccc(CN(CCN(C)C)c2ccccn2)cc1 [Mepyramine maleate] (70.079 µM) | 0.495
8 | CN1CCN(c2c(F)cc3c(=O)c(C(=O)O)cn4c3c2SCC4)CC1 [Rufloxacin] (55.0337 µM) | 0.466
9 | CC(C)(C)NCC(O)c1ccc(O)c(CO)c1 (stereo not drawn) [Salbutamol sulfate] (83.5711 µM) | 0.535
10 | Nc1nc2ccc(OC(F)(F)F)cc2s1 [Riluzole HCl] (85.3967 µM) | 0.551
11 | Clc1ccccc1CN1CCc2sccc2C1 [Ticlopidine HCl] (75.8175 µM) | 0.505
12 | NC[C@@H]1O[C@H](O[C@H]2[C@@H](O)[C@H](O[C@@H]3[C@@H](O)[C@H](N)C[C@H](N)[C@H]3O[C@H]3O[C@H](CN)[C@@H](O)[C@H](O)[C@H]3N)O[C@@H]2CO)[C@H](N)[C@@H](O)[C@@H]1O [Neomycin sulfate] (32.5386 µM) | 0.495
13 | CO[C@@H]1[C@H](OC(=O)/C=C/C=C/C=C/C=C/C(=O)O)CC[C@]2(CO2)[C@H]1[C@@]1(C)O[C@@H]1CC=C(C)C [Fumagillin] (43.6151 µM) | 0.518
14 | C[C@@H](O)[C@H]1C(=O)N2C(C(=O)O)=C(SCCNC=N)C[C@H]12 [Imipenem] (66.8112 µM) | 0.486
15 | Cc1cc2c(s1)Nc1ccccc1N=C2N1CCN(C)CC1 [Olanzapine] (64.0123 µM) | 0.527
16 | CCOC(=O)[C@H](CCc1ccccc1)N[C@@H](C)C(=O)N1Cc2ccccc2C[C@H]1C(=O)O [Quinapril HCl] (45.6071 µM) | 0.482
17 | CN[C@@H]1[C@H](O)[C@H](NC)[C@H]2O[C@@]3(O)C(=O)C[C@@H](C)O[C@H]3O[C@@H]2[C@H]1O [Spectinomycin] (60.1763 µM) | 0.485
18 | CC[C@H]1OC(=O)[C@H](C)[C@@H](O[C@H]2C[C@@](C)(OC)[C@@H](O)[C@H](C)O2)[C@H](C)[C@@H](O[C@@H]2O[C@H](C)C[C@H](N(C)C)[C@H]2O)[C@](C)(O)C[C@@H](C)CN(C)[C@H](C)[C@@H](O)[C@]1(C)O [Azithromycin] (26.7021 µM) | 0.471
19 | CC(C)Nc1cccnc1N1CCN(C(=O)c2cc3cc(NS(C)(=O)=O)ccc3[nH]2)CC1 [Delavirdine mesylate] (43.8048 µM) | 0.487
20 | COc1ccccc1Oc1c(NS(=O)(=O)c2ccc(C(C)(C)C)cc2)nc(-c2ncccn2)nc1OCCO [Bosentan] (36.2564 µM) | 0.497
21 | CCn1cc(C(=O)O)c(=O)c2cc(F)c(N3CCNC(C)C3)c(F)c21 (stereo not drawn) [Lomefloxacin HCl] (56.9223 µM) | 0.489
22 | C=C[C@H]1CN2CC[C@H]1C[C@H]2[C@H](O)c1ccnc2ccc(OC)cc12 [Quinine] (55.417 µM) | 0.5
23 | OCc1cc(C(O)CNCCCCCCOCCCCc2ccccc2)ccc1O (stereo not drawn) [Salmeterol] (48.1257 µM) | 0.472
24 | COc1c(C)c2c(c(O)c1C/C=C(\C)CCC(=O)OCCN1CCOCC1)C(=O)OC2 [Mycophenolate mofetil] (46.1355 µM) | 0.513
25 | CC(C(=O)O)c1cccc(C(=O)c2ccccc2)c1 (stereo not drawn) [Ketoprofen] (78.6509 µM) | 0.502
26 | CN1[C@@H]2CC[C@H]1C[C@@H](OC(=O)c1c[nH]c3ccccc13)C2 [Tropisetron HCl] (70.3331 µM) | 0.469
27 | CCN(CC)CC(=O)Nc1c(C)cccc1C [Lidocaine] (73.8552 µM) | 0.499
28 | CCOC(=O)C1=C[C@@H](OC(CC)CC)[C@H](NC(C)=O)[C@@H](N)C1 [Oseltamivir] (64.0179 µM) | 0.472
